Compound activity as filed in PubChem BioAssay.
SIRT5 block – SIRT5 desuccinylase inhibitors, primary screen, biochemical, fluorescence imaging, single point, set 5; 1.1% of 330,000 active; NAD-dependent protein deacylase sirtuin-5, mitochondrial (Homo sapiens), Q9NXA8; inhibition, % at 15 µM; Purified SirT5, succinyl-peptide AMC, trypsin-coupled fluorescence; in the data active = inhibition above about 15%; inconclusive = no clear call, values can overlap the other calls
Target sequence (Q9NXA8 whole entry, looked up): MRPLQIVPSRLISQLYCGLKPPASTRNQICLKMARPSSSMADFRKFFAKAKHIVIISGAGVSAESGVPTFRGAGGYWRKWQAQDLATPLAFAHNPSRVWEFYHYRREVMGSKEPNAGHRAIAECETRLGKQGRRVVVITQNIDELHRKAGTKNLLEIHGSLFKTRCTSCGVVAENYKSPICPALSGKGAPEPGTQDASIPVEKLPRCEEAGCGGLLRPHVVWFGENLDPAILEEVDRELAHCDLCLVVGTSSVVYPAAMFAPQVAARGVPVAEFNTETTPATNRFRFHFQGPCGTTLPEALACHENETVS
EWS-Fli block – EWS/Fli-driven NR0B1 reporter inhibitors, primary screen, A673 cells, NR0B1 luciferase, luminescence, MLPCN library. 0.67% of 350,000 active. viability-normalised. AID 651661, 2012. inhibition, % at 12.6 µM;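 active = mean inhibition of at least 50% after viability correction, with every replicate also passing that limit; inconclusive = mean reaches 50% but only one of two replicates passes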;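 also: firefly luciferase signal divided by Alamar Blue viability fluorescence both relative to DMSO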
PAX8 reporter – inhibitors of PAX8-driven TPO luciferase reporter, primary screen, RMG-I cells, single concentration | SteadyGlo, 24 h | inhibition, % at 12.6 µM | 1.2% of 360,000 active | AID 652154, 2013;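 active = mean replicate inhibition at least 60% with every replicate also reaching 60%; inconclusive = only one of the two criteria is met; inactive = mean below 60% and not all replicates reaching 60%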;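 also: luciferase light reporting Pax8 driven TPO promoter activity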
PGC1a acetyl inh – inhibitors of PGC1a acetylation signal, primary screen, cell-based, U2OS, AlphaScreen, inhibitor mode; AlphaScreen anti-acetyl-lysine; with virally co-expressed GCN5 acetyltransferase; inhibition, % at 15.6 µM; 0.17% of 350,000 active; AID 651687, 2012;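 active = every replicate shows inhibition of at least 40%; inconclusive = mean inhibition at least 40% but some replicate below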
LGR2 inh – inhibitors of bursicon-induced LGR2 CRE-luciferase signal, primary screen, cell-based, HEK293, CRE-luciferase reporter, bursicon stimulation | Drosophila bursicon receptor LGR2 (rickets) | bursicon-stimulated, 4 h | inhibition, % at 9.99 µM | 0.35% of 380,000 active;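 active = drop in luminescence signal, shown as inhibition above about 50% in the replicate tests, limit read from the data, passing the limit was not always enough; inconclusive = probably only some replicates passing the limit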;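 also: agonist challenge used bursicon conditioned medium at about half maximal strength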
Ecoli rRNA inh – reduced GFP signal of wild-type E. coli, primary screen, bacterial rRNA inhibitor project, GFP/RFP fluorescence, OD600, single point | E. coli WT GFP vs humanized-ribosome RFP mutants, 24 h; stronger effect = lower value; DMSO median 0, no signal -100 | GFP signal change (wild-type ribosome), % (concentration not given with the values) | 1.6% of 350,000 active | AID 720706, 2013;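 active = significant combined selectivity score with lowered wild-type GFP, culture density cut under 30%, mutant RFP and density less affected; inactive = any of these conditions unmet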
Hits are given with their value. Only some compounds are listed: those with a hit (about 3.4% of all), similar ones and a draw of the others.

For O=C(NCC1CC1)c1cc2c(c(-c3cccc(-c4ccccc4F)c3)n1)[C@@H](CCO)N(C(=O)CC1CC1)C2 the results were SIRT5 block 15, EWS-Fli block inactive, PAX8 reporter inactive, LGR2 inh inactive and Ecoli rRNA inh inactive.
CN(C)CCCNc1ccc(-c2cc(Nc3cccc(Cl)c3)ncn2)cn1 was read as EWS-Fli block inactive, PAX8 reporter inactive, PGC1a acetyl inh inactive, LGR2 inh inactive and Ecoli rRNA inh -20.
For O=C(N/N=C/c1ccc(O)cc1)c1[nH]c2ccc(Br)cc2c1-c1ccccc1 the results were SIRT5 block inactive, EWS-Fli block inactive, PAX8 reporter 96.2, LGR2 inh inactive and Ecoli rRNA inh inactive.
`CN1c2ccc(-c3ccc(F)cc3)cc2[C@@H]2[C@@H](CCN2S(=O)(=O)c2ccc(F)cc2)[C@H]1CO` gave EWS-Fli block inactive, PAX8 reporter inactive, PGC1a acetyl inh inactive, LGR2 inh inactive and Ecoli rRNA inh inactive.
Screening CC(=O)Nc1ccc2c(c1)CC(=O)N(C)C[C@H](C)[C@H](CN(C)C(=O)NC(C)C)O2 returned Ecoli rRNA inh inactive.
Screening CCCCCC(=O)N[C@@H](c1ccccc1)[C@@H](O)C(=O)O[C@H]1C[C@@]2(O)[C@@H](OC(=O)c3ccccc3)C3[C@](C)(C(=O)[C@H](OC(C)=O)C(=C1C)C2(C)C)[C@@H](O)C[C@H]1OC[C@@]31OC(C)=O (stereo not given in full) returned SIRT5 block inactive, EWS-Fli block 57, PGC1a acetyl inh inactive, LGR2 inh inactive and Ecoli rRNA inh inactive.
For C[C@@H]1CN([C@@H](C)CO)C(=O)Cc2cc(N(C)C)ccc2O[C@H]1CN(C)C(=O)Nc1ccc(C(F)(F)F)cc1 the results were SIRT5 block inactive, EWS-Fli block inactive, PAX8 reporter inactive, PGC1a acetyl inh inactive, LGR2 inh inactive and Ecoli rRNA inh inactive.
For COc1ccc(-c2cnc3c(c2)C(=O)N([C@@H](C)CO)C[C@H](C)[C@@H](CN(C)C(=O)CN(C)C)O3)cc1 the results were SIRT5 block inactive, EWS-Fli block inactive, PGC1a acetyl inh inactive, LGR2 inh inactive and Ecoli rRNA inh inactive.
O=[N+]([O-])c1ccc(Cl)cc1Sc1nc2ccccc2o1 was read as SIRT5 block inactive, EWS-Fli block inactive, PGC1a acetyl inh inactive, LGR2 inh inactive and Ecoli rRNA inh inactive.
`O=C(COC(=O)CC1CC2CCC1C2)NCc1ccccc1` (stereo not given) gave SIRT5 block 35, EWS-Fli block inactive, PAX8 reporter inactive, PGC1a acetyl inh inactive, LGR2 inh inactive and Ecoli rRNA inh inactive.
`COc1cc(NC(=S)NCc2ccc(S(N)(=O)=O)cc2)c(OC)cc1Cl` gave SIRT5 block inactive, EWS-Fli block 65, PAX8 reporter inactive, LGR2 inh inactive and Ecoli rRNA inh inactive.
For O=C(Nc1ccccc1)N1C[C@@H]2[C@H](c3ccccc31)[C@@H](CO)N2CC1CCCC1 the results were SIRT5 block 19, EWS-Fli block inactive, PAX8 reporter inactive, PGC1a acetyl inh inactive, LGR2 inh inactive and Ecoli rRNA inh inactive.
Screening O=C(NCC[C@H]1CC[C@H](NC(=O)C2CCCCC2)[C@H](CO)O1)c1ccc(F)cc1 returned SIRT5 block inactive, EWS-Fli block inactive, PAX8 reporter inactive, PGC1a acetyl inh inactive, LGR2 inh inactive and Ecoli rRNA inh inactive.
O=C(COc1ccccc1[N+](=O)[O-])Nc1ccc(N2CCN(C(=O)c3cccs3)CC2)cc1 was read as SIRT5 block inactive, EWS-Fli block inactive, PAX8 reporter inactive, PGC1a acetyl inh inactive, LGR2 inh 75 and Ecoli rRNA inh inactive.
`OC[C@H]1[C@H](c2ccc(-c3ccc(F)cc3)cc2)[C@@H]2CN(Cc3ccncc3)CCCCN12` gave SIRT5 block inactive, EWS-Fli block inactive, PAX8 reporter inactive, PGC1a acetyl inh inactive, LGR2 inh inactive and Ecoli rRNA inh -19.
For CC(=C\C(=O)O)/C(=C/c1ccco1)C(=O)O the results were SIRT5 block inactive, EWS-Fli block inactive, PAX8 reporter inactive, PGC1a acetyl inh inactive, LGR2 inh inactive and Ecoli rRNA inh inactive.
COc1cc(/C=C/C(=O)O)cc(S(=O)(=O)Nc2cc(Cl)c(Cl)cc2Cl)c1OC was read as SIRT5 block 17, EWS-Fli block inactive, PAX8 reporter inactive, PGC1a acetyl inh inactive, LGR2 inh inactive and Ecoli rRNA inh inactive.
`CC1C(=O)Nc2ccccc2N1C(=O)c1ccc(O)cc1` (stereo not given) gave SIRT5 block inactive, EWS-Fli block inactive, PAX8 reporter inactive, LGR2 inh inactive and Ecoli rRNA inh inactive.
For COc1ccc2c3c(n(C)c2c1)[C@@H](CO)N(C(=O)C1CC1)CC31CN(C)C1 the results were SIRT5 block inactive, EWS-Fli block inactive, PAX8 reporter inactive, LGR2 inh inactive and Ecoli rRNA inh inactive.
For COc1cccc(S(=O)(=O)N2CCCCN3[C@@H](CO)[C@H](c4ccc(C#CC(C)C)cc4)[C@@H]3C2)c1 the results were SIRT5 block inactive, EWS-Fli block inactive, PAX8 reporter 65, PGC1a acetyl inh inactive, LGR2 inh inactive and Ecoli rRNA inh inactive.
For COc1ccc(S(=O)(=O)N2CCCCN3[C@H](CO)[C@H](c4ccc(-c5cccnc5)cc4)[C@@H]3C2)cc1 the results were SIRT5 block inactive, PAX8 reporter inactive, PGC1a acetyl inh inactive, LGR2 inh 58 and Ecoli rRNA inh inactive.
Cc1noc(C)c1S(=O)(=O)N(C)C[C@@H]1OCCCC[C@H](C)Oc2ccc(NS(=O)(=O)c3ccc(Cl)cc3)cc2C(=O)N([C@H](C)CO)C[C@@H]1C was read as SIRT5 block inactive, EWS-Fli block inactive, PAX8 reporter 87, PGC1a acetyl inh inactive, LGR2 inh inactive and Ecoli rRNA inh inactive.
COc1ccc(-c2csc3nc(-c4ccccc4OC)oc(=O)c23)cc1 was read as SIRT5 block inactive, EWS-Fli block inactive, PAX8 reporter inactive, PGC1a acetyl inh inactive, LGR2 inh inactive and Ecoli rRNA inh -20.3.
CO[C@H]1CN(C)C(=O)c2ccc(NC(=O)CC(F)(F)F)cc2OC[C@H](C)N(C(C)=O)C[C@H]1C was read as EWS-Fli block inactive, PAX8 reporter inactive, PGC1a acetyl inh inactive, LGR2 inh inactive and Ecoli rRNA inh inactive.
CC(C)NC(=O)N[C@H]1CC[C@@H](CCNS(=O)(=O)c2ccc(F)cc2)O[C@H]1CO was read as SIRT5 block inactive, EWS-Fli block inactive, PAX8 reporter inactive, PGC1a acetyl inh inactive, LGR2 inh inactive and Ecoli rRNA inh inactive.
For COc1ccc(S(=O)(=O)N(C)C[C@@H]2OCCCC[C@@H](C)Oc3ccc(NC(=O)Nc4ccccc4)cc3C(=O)N([C@H](C)CO)C[C@H]2C)cc1 the results were EWS-Fli block inactive, PAX8 reporter inactive, PGC1a acetyl inh inactive, LGR2 inh inactive and Ecoli rRNA inh inactive.
`COc1ccc2c3c([nH]c2c1)[C@@H](CO)N(C(=O)Nc1ccc(F)cc1)CC31CN(C(=O)c2ccccc2F)C1` gave SIRT5 block inactive, EWS-Fli block inactive, PAX8 reporter inactive, PGC1a acetyl inh inactive, LGR2 inh inactive and Ecoli rRNA inh inactive.
Screening C[C@@H]1CN([C@@H](C)CO)C(=O)c2cc(NS(=O)(=O)c3cccs3)ccc2O[C@H]1CN(C)S(=O)(=O)c1cn(C)cn1 returned SIRT5 block inactive, EWS-Fli block inactive, PAX8 reporter inactive, PGC1a acetyl inh inactive, LGR2 inh inactive and Ecoli rRNA inh inactive.
`COc1ccc(NC(=O)COC(=O)CCCOc2ccc(Cl)cc2Cl)cc1` gave SIRT5 block inactive, EWS-Fli block inactive, PAX8 reporter inactive, LGR2 inh inactive and Ecoli rRNA inh inactive.
